# Source: ChEMBL document CHEMBL2218924, “A broad activity screen in support of a chemogenomic map for kinase signalling research and drug discovery” (Biochem J, 2013)
# Target: T1, Ephrin type-B receptor 2 (Homo sapiens) (UniProt P29323)
# T1 sequence (whole entry): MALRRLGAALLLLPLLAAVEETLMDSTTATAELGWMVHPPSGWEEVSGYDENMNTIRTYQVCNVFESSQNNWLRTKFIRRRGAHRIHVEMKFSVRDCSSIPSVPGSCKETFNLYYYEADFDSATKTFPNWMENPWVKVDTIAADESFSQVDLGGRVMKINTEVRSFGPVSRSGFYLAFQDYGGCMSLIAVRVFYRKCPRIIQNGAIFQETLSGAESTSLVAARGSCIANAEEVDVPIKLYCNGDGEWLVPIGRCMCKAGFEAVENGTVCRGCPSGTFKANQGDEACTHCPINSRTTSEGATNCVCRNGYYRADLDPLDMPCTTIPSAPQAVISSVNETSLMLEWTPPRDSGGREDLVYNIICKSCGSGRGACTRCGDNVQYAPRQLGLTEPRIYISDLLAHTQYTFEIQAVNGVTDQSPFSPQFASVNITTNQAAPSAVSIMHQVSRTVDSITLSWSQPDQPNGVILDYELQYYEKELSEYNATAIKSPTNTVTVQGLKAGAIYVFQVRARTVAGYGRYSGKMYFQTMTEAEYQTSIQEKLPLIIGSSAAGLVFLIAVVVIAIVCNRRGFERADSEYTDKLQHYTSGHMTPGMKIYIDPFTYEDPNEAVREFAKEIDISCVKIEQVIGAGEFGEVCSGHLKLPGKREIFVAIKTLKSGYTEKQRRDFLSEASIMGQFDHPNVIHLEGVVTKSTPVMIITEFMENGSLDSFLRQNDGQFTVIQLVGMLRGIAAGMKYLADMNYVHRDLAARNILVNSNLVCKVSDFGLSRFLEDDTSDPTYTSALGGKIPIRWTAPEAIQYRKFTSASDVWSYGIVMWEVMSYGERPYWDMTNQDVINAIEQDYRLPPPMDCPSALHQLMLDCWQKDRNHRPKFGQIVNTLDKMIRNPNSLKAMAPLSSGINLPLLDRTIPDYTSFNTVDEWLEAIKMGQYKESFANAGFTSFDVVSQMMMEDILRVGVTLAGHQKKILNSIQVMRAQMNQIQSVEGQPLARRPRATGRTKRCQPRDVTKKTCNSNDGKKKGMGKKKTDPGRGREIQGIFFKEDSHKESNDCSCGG
# Details: at 1 µM; call rule not given here
row,SMILES,residual activity [%]
1,COc1ccc2c(c1)c(C1=C(c3c[nH]c4ccccc34)C(=O)NC1=O)cn2CCCN(C)C,109
2,Cn1c2ccccc2c2c3c(c4c5ccccc5n(CCC#N)c4c21)CNC3=O,116
3,CC(C)[C@H](CO)Nc1nc(Nc2cc(N)cc(Cl)c2)c2ncn(C(C)C)c2n1,92
4,COc1ccc(COc2ccc(Cc3cnc(N)nc3N)cc2OC)cc1,108
5,Nc1ncnc2c1c(-c1ccc(Oc3ccccc3)cc1)cn2C1CCCC1,108
6,COc1cc2nccc(Oc3ccc(NC(=O)Nc4cc(C)on4)c(Cl)c3)c2cc1OC,-2
7,O=C1Cc2c([nH]c3ccc(Br)cc23)-c2ccccc2N1,121
8,O=c1cc(N2CCNCC2)oc2c(-c3ccccc3)cccc12,103
9,CCCCc1c(-c2ccc(OC)cc2)[nH]c2nccnc12,101
10,CCCC(=O)Oc1ccc2[nH]c(C(=O)c3cc4ccccc4[nH]3)cc2c1,120
11,CC(C)(C)n1nc(Cc2cccc3ccccc23)c2c(N)ncnc21,3
12,O=C(CCCc1ccc(-c2ccccc2F)cc1)Nc1ccc(O)cc1,107
13,CCCCc1c(-c2ccc(O)cc2)[nH]c2nccnc12,96
14,NC(=O)Nc1sc(-c2ccc(F)cc2)cc1C(N)=O,93

# Target: T1, Ephrin type-B receptor 2 (Homo sapiens)
# Details: at 10 µM
row,SMILES,residual activity [%]
1,Cn1c2ccccc2c2c3c(c4c5ccccc5n(CCC#N)c4c21)CNC3=O,111
2,CC(C)[C@H](CO)Nc1nc(Nc2cc(N)cc(Cl)c2)c2ncn(C(C)C)c2n1,7
3,COc1ccc(COc2ccc(Cc3cnc(N)nc3N)cc2OC)cc1,129
4,Nc1ncnc2c1c(-c1ccc(Oc3ccccc3)cc1)cn2C1CCCC1,101
5,COc1cc2nccc(Oc3ccc(NC(=O)Nc4cc(C)on4)c(Cl)c3)c2cc1OC,-1
6,O=C1Cc2c([nH]c3ccc(Br)cc23)-c2ccccc2N1,120
7,COc1cc2c(cc1OC)-c1n[nH]c(Nc3cccc(F)c3)c1C2,64
8,CCCCc1c(-c2ccc(OC)cc2)[nH]c2nccnc12,89
9,CCCC(=O)Oc1ccc2[nH]c(C(=O)c3cc4ccccc4[nH]3)cc2c1,131
10,CC(C)(C)n1nc(Cc2cccc3ccccc23)c2c(N)ncnc21,-1
11,Fc1ccc(-c2nc3n(c2-c2ccncc2)CCS3)cc1,91
12,O=C(CCCc1ccc(-c2ccccc2F)cc1)Nc1ccc(O)cc1,112
13,Nc1ncnc2[nH]nc(Nc3ccc(F)cc3)c12,9
14,CCCCc1c(-c2ccc(O)cc2)[nH]c2nccnc12,82
15,NC(=O)Nc1sc(-c2ccc(F)cc2)cc1C(N)=O,19

# Target: T2, Ephrin type-B receptor 3 (Homo sapiens) (UniProt P54753)
# T2 sequence (whole entry): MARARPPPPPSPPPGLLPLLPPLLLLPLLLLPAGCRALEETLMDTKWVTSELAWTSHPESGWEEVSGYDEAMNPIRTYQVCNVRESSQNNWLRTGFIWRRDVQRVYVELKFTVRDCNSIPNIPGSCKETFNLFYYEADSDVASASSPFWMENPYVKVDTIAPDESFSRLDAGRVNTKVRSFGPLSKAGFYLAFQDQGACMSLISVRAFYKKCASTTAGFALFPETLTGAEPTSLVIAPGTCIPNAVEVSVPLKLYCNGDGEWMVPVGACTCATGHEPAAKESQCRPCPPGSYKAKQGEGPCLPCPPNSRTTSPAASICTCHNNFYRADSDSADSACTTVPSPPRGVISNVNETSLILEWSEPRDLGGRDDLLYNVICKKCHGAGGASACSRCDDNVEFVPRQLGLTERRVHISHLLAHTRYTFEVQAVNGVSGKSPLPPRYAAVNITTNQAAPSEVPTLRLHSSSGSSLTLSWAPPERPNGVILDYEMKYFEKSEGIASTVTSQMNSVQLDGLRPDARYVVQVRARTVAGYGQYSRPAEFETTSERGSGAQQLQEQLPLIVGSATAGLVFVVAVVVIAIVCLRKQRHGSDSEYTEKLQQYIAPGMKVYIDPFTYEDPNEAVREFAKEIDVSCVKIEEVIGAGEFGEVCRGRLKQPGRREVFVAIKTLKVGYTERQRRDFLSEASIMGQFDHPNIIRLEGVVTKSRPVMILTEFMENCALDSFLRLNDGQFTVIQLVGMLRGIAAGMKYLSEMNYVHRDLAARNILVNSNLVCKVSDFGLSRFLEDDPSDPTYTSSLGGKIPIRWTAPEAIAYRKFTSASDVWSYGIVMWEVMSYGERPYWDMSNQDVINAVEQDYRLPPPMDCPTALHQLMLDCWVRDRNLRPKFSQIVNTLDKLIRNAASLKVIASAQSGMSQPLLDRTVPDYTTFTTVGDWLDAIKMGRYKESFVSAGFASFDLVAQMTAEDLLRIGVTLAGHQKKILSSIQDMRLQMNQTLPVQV
# Details: at 1 µM
row,SMILES,residual activity
1,COc1ccc2c(c1)c(C1=C(c3c[nH]c4ccccc34)C(=O)NC1=O)cn2CCCN(C)C,111% (inactive)
2,CCN(CC)CCNC(=O)c1c(C)[nH]c(/C=C2\C(=O)Nc3ccc(Cl)cc32)c1C,129% (inactive)
3,Cn1c2ccccc2c2c3c(c4c5ccccc5n(CCC#N)c4c21)CNC3=O,105% (inactive)
4,CC(C)[C@H](CO)Nc1nc(Nc2cc(N)cc(Cl)c2)c2ncn(C(C)C)c2n1,92% (inactive)
5,COc1ccc(COc2ccc(Cc3cnc(N)nc3N)cc2OC)cc1,114% (inactive)
6,Nc1ncnc2c1c(-c1ccc(Oc3ccccc3)cc1)cn2C1CCCC1,104% (inactive)
7,O=C1NC(=O)c2c1c1c3ccccc3[nH]c1n1cncc21,121% (inactive)
8,CCCCc1c(-c2ccc(OC)cc2)[nH]c2nccnc12,121% (inactive)
9,CCCC(=O)Oc1ccc2[nH]c(C(=O)c3cc4ccccc4[nH]3)cc2c1,102% (inactive)
10,CC(C)(C)n1nc(Cc2cccc3ccccc23)c2c(N)ncnc21,112% (inactive)
11,O=C(CCCc1ccc(-c2ccccc2F)cc1)Nc1ccc(O)cc1,109% (inactive)
12,Nc1ncnc2[nH]nc(Nc3ccc(F)cc3)c12,123% (inactive)
13,CN(C)S(=O)(=O)c1ccc2c(c1)/C(=C/c1cc3c([nH]1)CCCC3)C(=O)N2,120% (inactive)
14,NC(=O)Nc1sc(-c2ccc(F)cc2)cc1C(N)=O,117% (inactive)
15,O=C1Nc2ccc(Cl)cc2/C1=C/c1cc(Cl)c(O)c(Cl)c1,113% (inactive)

# Target: T2, Ephrin type-B receptor 3 (Homo sapiens)
# Details: at 10 µM
row,SMILES,residual activity [%]
1,COc1ccc2c(c1)c(C1=C(c3c[nH]c4ccccc34)C(=O)NC1=O)cn2CCCN(C)C,124
2,COc1cc2nccc(Oc3ccc(NC(=S)NC(=O)c4ccccc4C)cc3)c2cc1OC,129
3,CCN(CC)CCNC(=O)c1c(C)[nH]c(/C=C2\C(=O)Nc3ccc(Cl)cc32)c1C,130
4,Cn1c2ccccc2c2c3c(c4c5ccccc5n(CCC#N)c4c21)CNC3=O,118
5,CSc1nc(-c2ccc(F)cc2)c(-c2ccnc(NC(C)c3ccccc3)c2)[nH]1 (configuration not stated),80
6,CC(C)[C@H](CO)Nc1nc(Nc2cc(N)cc(Cl)c2)c2ncn(C(C)C)c2n1,116
7,COc1ccc(COc2ccc(Cc3cnc(N)nc3N)cc2OC)cc1,110
8,Nc1ncnc2c1c(-c1ccc(Oc3ccccc3)cc1)cn2C1CCCC1,117
9,CC(C)c1nn(-c2c(Cl)cccc2Cl)c2nc(Cc3ccc(OCCO)cc3)[nH]c(=O)c12,108
10,COc1cc2ncnc(Nc3cccc(Cl)c3)c2cc1OC,121
11,O=C1NC(=O)c2c1c1c3ccccc3[nH]c1n1cncc21,97
12,CCCCc1c(-c2ccc(OC)cc2)[nH]c2nccnc12,109
13,CC(C)(C)n1nc(Cc2cccc3ccccc23)c2c(N)ncnc21,12
14,O=C(CCCc1ccc(-c2ccccc2F)cc1)Nc1ccc(O)cc1,97
15,Nc1ncnc2[nH]nc(Nc3ccc(F)cc3)c12,107
16,CN(C)S(=O)(=O)c1ccc2c(c1)/C(=C/c1cc3c([nH]1)CCCC3)C(=O)N2,94
17,NC(=O)Nc1sc(-c2ccc(F)cc2)cc1C(N)=O,117
18,O=C1Nc2ccc(Cl)cc2/C1=C/c1cc(Cl)c(O)c(Cl)c1,115
